# Where “and” joins values, the source holds several entries; their conditions need not be identical. Identical values can stand only once. Inconclusive results are not listed. A call without a number means that no potency is given here. A structure can be active in one record and inactive in another. Calls of active or inactive are those of the source. Calls follow the shape of the dose curve; as a rule, active = well fitted curve in the direction sought with a large enough effect; inconclusive = small, poorly fitted or top-dose-only effect, or another doubt; inactive = no such curve, though single readings can be large; an effect the other way counts as inactive or inconclusive. Residues, ends and D or L forms follow the SMILES beside them. *: point of attachment. Cbz = O=C(OCc1ccccc1)*
# What was measured:
# [1] = target: Guanine nucleotide-binding protein G(i) subunit alpha-1 (Homo sapiens) (UniProt P63096); assay: qHTS Assay for Inhibitors of RGS12 GoLoco Motif Activity (Green Fluorophore) (AID 879)
# Guanine nucleotide-binding protein G(i) subunit alpha-1 (Homo sapiens), sequence (P63096 whole entry, looked up): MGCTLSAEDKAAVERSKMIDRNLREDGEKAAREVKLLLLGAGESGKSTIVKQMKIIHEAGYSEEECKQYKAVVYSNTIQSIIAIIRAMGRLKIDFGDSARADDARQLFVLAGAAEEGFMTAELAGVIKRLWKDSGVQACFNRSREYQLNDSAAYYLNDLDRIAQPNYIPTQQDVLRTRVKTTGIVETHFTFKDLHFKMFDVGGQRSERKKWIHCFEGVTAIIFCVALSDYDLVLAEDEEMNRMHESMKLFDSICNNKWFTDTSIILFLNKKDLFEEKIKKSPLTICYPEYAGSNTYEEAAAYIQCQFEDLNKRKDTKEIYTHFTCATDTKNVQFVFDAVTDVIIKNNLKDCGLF
# Summary of the method: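 Fluorescence polarization assay: 50 nM Gαi1 with 10 nM FITC-labeled RGS12 GoLoco peptide in 10 mM Tris pH 7.5, 150 mM NaCl, 0.1 mM GDP, 0.05% NP40, 10 min at room temperature with compound.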
# [2] = target: Cytochrome P450 2C9 (Homo sapiens) (UniProt P11712); assay: qHTS Assay for Inhibitors and Substrates of Cytochrome P450 2C9 (AID 883); also: nearly all actives have a fitted effect of over 60% in size
# Cytochrome P450 2C9 (Homo sapiens), sequence (P11712 whole entry, looked up): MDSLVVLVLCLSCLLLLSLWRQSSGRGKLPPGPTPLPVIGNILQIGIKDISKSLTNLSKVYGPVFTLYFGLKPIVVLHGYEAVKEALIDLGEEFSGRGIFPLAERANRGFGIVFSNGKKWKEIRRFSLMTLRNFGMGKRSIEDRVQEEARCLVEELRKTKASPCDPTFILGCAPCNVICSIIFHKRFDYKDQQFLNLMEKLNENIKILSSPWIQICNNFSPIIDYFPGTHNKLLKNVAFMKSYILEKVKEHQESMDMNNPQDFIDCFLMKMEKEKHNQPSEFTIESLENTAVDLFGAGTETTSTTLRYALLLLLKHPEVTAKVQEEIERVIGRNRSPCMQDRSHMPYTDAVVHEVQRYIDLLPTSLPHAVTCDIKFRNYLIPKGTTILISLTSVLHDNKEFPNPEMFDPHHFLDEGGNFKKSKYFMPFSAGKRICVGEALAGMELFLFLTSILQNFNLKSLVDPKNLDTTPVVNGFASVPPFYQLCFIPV
# Summary of the method: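 CYP2C9 deoxyluciferin hydroxylation, 37C, 60 min with NADPH regeneration; 10nM enzyme, 100uM Luciferin-H (KM). Glo detection reagent stopped reaction; luminescence normalized to sulphaphenazole (57uM) full inhibition.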
# [3] = target: Cytochrome P450 3A4 (Homo sapiens) (UniProt P08684); assay: qHTS Assay for Activators of Cytochrome P450 3A4 (AID 885); also: nearly all actives have a fitted effect of over 65% in size
# Cytochrome P450 3A4 (Homo sapiens), sequence (P08684 whole entry, looked up): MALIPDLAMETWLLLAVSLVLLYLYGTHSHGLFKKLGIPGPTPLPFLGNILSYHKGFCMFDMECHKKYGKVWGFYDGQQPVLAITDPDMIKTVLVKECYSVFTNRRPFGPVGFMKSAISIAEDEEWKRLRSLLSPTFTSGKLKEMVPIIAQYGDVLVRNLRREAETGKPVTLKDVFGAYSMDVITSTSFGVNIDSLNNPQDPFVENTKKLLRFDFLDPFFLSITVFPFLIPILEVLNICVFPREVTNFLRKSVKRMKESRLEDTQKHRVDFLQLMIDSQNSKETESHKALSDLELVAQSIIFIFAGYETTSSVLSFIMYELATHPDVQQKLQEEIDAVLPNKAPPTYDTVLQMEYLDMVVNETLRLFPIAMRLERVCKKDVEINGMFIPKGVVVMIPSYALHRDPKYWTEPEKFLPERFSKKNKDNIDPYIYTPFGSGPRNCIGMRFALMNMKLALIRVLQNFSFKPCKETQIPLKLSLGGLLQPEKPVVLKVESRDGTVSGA
# Summary of the method: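 Steps: enzyme/substrate mix dispensed; compound added, 10 min RT; NADPH regeneration solution added, 60 min RT; luciferin detection buffer stops reaction; 20 min later luminescence measured.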
# [4] = target: Cytochrome P450 2D6 (Homo sapiens) (UniProt P10635); assay: qHTS Assay for Inhibitors and Substrates of Cytochrome P450 2D6 (AID 891); also: nearly all actives have a fitted effect of over 60% in size
# Cytochrome P450 2D6 (Homo sapiens), sequence (P10635 whole entry, looked up): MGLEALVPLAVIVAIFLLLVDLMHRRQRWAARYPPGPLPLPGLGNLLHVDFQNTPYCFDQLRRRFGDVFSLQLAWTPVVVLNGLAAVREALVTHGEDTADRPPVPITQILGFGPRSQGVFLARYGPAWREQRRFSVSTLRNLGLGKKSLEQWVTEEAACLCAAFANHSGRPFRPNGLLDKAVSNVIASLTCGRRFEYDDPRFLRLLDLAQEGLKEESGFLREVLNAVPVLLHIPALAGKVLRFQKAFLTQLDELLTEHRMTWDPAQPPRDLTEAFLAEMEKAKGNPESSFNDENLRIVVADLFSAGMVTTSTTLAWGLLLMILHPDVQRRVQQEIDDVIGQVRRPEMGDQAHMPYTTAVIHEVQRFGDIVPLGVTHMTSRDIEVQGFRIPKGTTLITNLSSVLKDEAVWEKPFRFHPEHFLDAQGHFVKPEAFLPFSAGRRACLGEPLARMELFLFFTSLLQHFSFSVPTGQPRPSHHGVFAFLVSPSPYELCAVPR
# Summary of the method: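 Human CYP2D6 (5 nM) with 30 uM Luciferin-ME EGE (at Km) in 100 mM KPO4, compound preincubated 10 min, then NADPH regeneration system for 60 min at room temperature. Luciferin read by luminescence; normalized to 1.43 uM quinidine.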
# [5] = target: Cytochrome P450 3A4 (Homo sapiens) (UniProt P08684); assay: qHTS Assay for Inhibitors and Substrates of Cytochrome P450 3A4 (AID 884); also: nearly all actives have a fitted effect of over 50% in size
# Summary of the method: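 20 nM human CYP3A4 with 25 uM Luciferin-PPXE (at KM) in 200 mM KPO4, preincubated 10 min with compound; NADPH regeneration started a 60 min RT reaction. Luciferin detected by luminescence, normalized to 57 uM ketoconazole as full inhibition.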
# Potency is read from the fitted curve at half-maximal effect.
smiles,measurement,setting,value
CCCc1c(-c2ccc(O)cc2)nn(-c2ccc(O)cc2)c1-c1ccc(O)cc1,Potency,[1],inactive
same,Potency,[2],3.16 µM (active)
same,Potency,[3],inactive
same,Potency,[4],39.8 µM (active)
O=c1[nH]ccc2c(O)cccc12,Potency,[1],inactive
same,Potency,[2],inactive
same,Potency,[3],inactive
NC(N)=NC(N)=Nc1ccccc1,Potency,[1],inactive
same,Potency,[2],inactive
same,Potency,[4],inactive
Cn1cc(C(=O)OCC2CCN(CCNS(C)(=O)=O)CC2)c2ccccc21,Potency,[1],inactive
same,Potency,[2],inactive
same,Potency,[4],inactive
COc1cc(/C=C(\C#N)C(=O)c2ccc(O)c(O)c2)cc(I)c1O,Potency,[1],inactive
same,Potency,[2],0.501 µM (active)
same,Potency,[3],inactive
O=C(O)c1cc2cc(F)ccc2[nH]1,Potency,[1],inactive
same,Potency,[2],inactive
same,Potency,[4],inactive
CCCCCCN(CCCCCC)C(=O)Cc1c(-c2ccc(F)cc2)[nH]c2ccccc12,Potency,[1],inactive
same,Potency,[2],inactive
same,Potency,[3],inactive
same,Potency,[4],inactive
O=C(O)c1cccnc1C(=O)O,Potency,[1],inactive
same,Potency,[2],inactive
same,Potency,[5],inactive
same,Potency,[4],inactive
O=[N+]([O-])c1cccc2cn[nH]c12,Potency,[1],inactive
same,Potency,[2],inactive
same,Potency,[4],inactive
Nc1ccc2c3c(cccc13)C(=O)NC2=O,Potency,[1],0.794 µM (active)
same,Potency,[2],inactive
same,Potency,[3],inactive
CNC(=O)c1cc2c(cn1)[nH]c1ccccc12,Potency,[1],inactive
same,Potency,[2],inactive
same,Potency,[3],inactive
same,Potency,[4],inactive
CCCCCCCC/C=C\CCCCCCCC(=O)NCCc1ccc(O)c(O)c1,Potency,[1],inactive
same,Potency,[2],1.58 µM (active)
same,Potency,[5],3.16 µM (active)
same,Potency,[3],inactive
CCCn1c(=O)c2[nH]c(C3CCCC3)nc2n(CCC)c1=O,Potency,[1],inactive
same,Potency,[2],inactive
same,Potency,[4],inactive
O=[N+]([O-])c1cccc2c(Br)[nH]nc12,Potency,[1],inactive
same,Potency,[2],inactive
same,Potency,[3],inactive
CC(=O)NNC(=O)N1Cc2ccccc2Oc2ccc(Cl)cc21,Potency,[1],inactive
same,Potency,[2],inactive
same,Potency,[3],inactive
same,Potency,[4],6.31 µM (active)
CCN(CC)CCOC(=O)c1cc(Cl)c(N)cc1OC,Potency,[1],inactive
same,Potency,[2],inactive
same,Potency,[5],inactive
same,Potency,[3],inactive
CN[C@H](CC(=O)O)C(=O)O,Potency,[1],inactive
same,Potency,[2],inactive
same,Potency,[4],inactive
CNc1cc(NS(=O)(=O)c2ccc(N)cc2)nc(NC)n1,Potency,[1],inactive
same,Potency,[2],2 µM (active)
same,Potency,[3],inactive
COCc1nc2c([nH]1)c(=O)n(C)c(=O)n2CC(C)C,Potency,[1],inactive
same,Potency,[2],inactive
same,Potency,[3],inactive
same,Potency,[4],inactive
NC(N)=NC(N)=Nc1cccc(Cl)c1,Potency,[1],inactive
same,Potency,[2],inactive
same,Potency,[3],inactive
C[C@H](NC(=O)/C(C#N)=C/c1ccc(O)c(O)c1)c1ccccc1,Potency,[1],inactive
same,Potency,[2],inactive
same,Potency,[3],inactive
same,Potency,[4],inactive
O=C(O)/C=C/c1ccc(O)c(O)c1,Potency,[1],inactive
same,Potency,[3],inactive
CC(=O)NCCc1c[nH]c2ccc(O)cc12,Potency,[1],inactive
same,Potency,[3],inactive
O=C(OCCN1CCOCC1)C1(c2ccccc2)CCCCC1,Potency,[1],inactive
same,Potency,[3],inactive
Cn1c(=O)[nH]c2ncn(C)c2c1=O,Potency,[1],inactive
same,Potency,[5],inactive
Cc1ccc([N+](=O)[O-])cc1S(=O)(=O)N(C)C,Potency,[1],inactive
same,Potency,[3],inactive
Cc1cccc(C(=O)NCN2CCN(c3ccccc3C#N)CC2)c1,Potency,[1],inactive
same,Potency,[3],inactive
Nc1ncnc2c1c(-c1ccc(Oc3ccccc3)cc1)cn2C1CCCC1,Potency,[1],inactive
same,Potency,[3],3.16 µM (active)
Nc1ccc(N2C(=O)c3ccccc3C2=O)c(Cl)c1,Potency,[1],inactive
same,Potency,[3],inactive
O=c1onc2n1-c1cc(Br)ccc1OC2,Potency,[1],inactive
same,Potency,[3],inactive
O=C(N[C@@H](Cc1ccccc1)C(=O)CCl)OCc1ccccc1,Potency,[1],inactive
same,Potency,[3],inactive
COc1cc2c(CCNC(C)=O)c[nH]c2cc1O,Potency,[1],inactive
same,Potency,[3],inactive
CC(C)[C@H](NC(=O)OCc1ccccc1)C(=O)N[C@H](C=O)Cc1ccccc1 (Cbz-Val-Phe-aldehyde),Potency,[1],inactive
same,Potency,[3],inactive
Clc1nccc2c1ccc1ccccc12,Potency,[1],inactive
same,Potency,[3],inactive
O=c1[nH]c2cc(Cl)ccc2c(O)c1-c1ccc(Oc2ccccc2)cc1,Potency,[1],inactive
same,Potency,[3],inactive
COc1cc(N)c(Cl)cc1C(=O)OCCN1CCCCC1,Potency,[1],inactive
same,Potency,[5],15.8 µM (active)
same,Potency,[3],inactive
CNCCNS(=O)(=O)c1cccc2cnccc12,Potency,[1],inactive
same,Potency,[3],inactive
CCCOC(=O)c1c(-c2ccccc2)nc(CC)c(C(=O)SCC)c1CCC,Potency,[1],inactive
same,Potency,[3],inactive
S=C(S)N1CCCC1,Potency,[1],inactive
same,Potency,[3],inactive
CCN(CC)CCCCCCCCOC(=O)c1cc(OC)c(OC)c(OC)c1,Potency,[1],inactive
same,Potency,[3],inactive
Cn1c(=O)c2[nH]c(C3CCCC3)nc2n(C)c1=O,Potency,[1],inactive
same,Potency,[3],inactive
N=C(N)SCCN,Potency,[1],inactive
same,Potency,[3],inactive
Nc1ccc(-c2ccc3ccccc3n2)cc1,Potency,[1],inactive
same,Potency,[3],inactive
N[C@H](C(=O)O)[C@H](O)C(=O)O,Potency,[1],inactive
same,Potency,[3],inactive
[Li+],Potency,[1],inactive
same,Potency,[3],inactive
N#C/C(=C\c1ccc(O)c(O)c1)C(=O)NCCc1ccccc1,Potency,[1],inactive
same,Potency,[3],inactive
CC(C)(C)c1cc(/C=C(\C#N)C(N)=S)cc(C(C)(C)C)c1O,Potency,[1],inactive
same,Potency,[3],inactive
COc1ccc(CCN(C)CCc2ccc(OC)c(OC)c2)cc1OC,Potency,[1],inactive
same,Potency,[3],inactive
Nc1ncnc2c1ncn2C1CCCC1,Potency,[1],inactive
same,Potency,[3],inactive
N#CC(C#N)=C(N)/C(C#N)=C/c1ccc(O)cc1,Potency,[1],inactive
same,Potency,[3],inactive
CCCCOC(=O)NS(=O)(=O)c1sc(CC(C)C)cc1-c1ccc(Cn2c(CC)nc3c(C)cc(C)nc32)cc1,Potency,[1],inactive
same,Potency,[5],3.16 µM (active)
same,Potency,[3],inactive
O=C1NC(=O)c2cc(Nc3ccccc3)c(Nc3ccccc3)cc21,Potency,[1],inactive
same,Potency,[3],inactive
c1ccc2c(c1)CC(N1CCN(c3cccc4c3OCCO4)CC1)C2,Potency,[1],inactive
same,Potency,[5],inactive
same,Potency,[3],25.1 µM (active)
CN1CCN(c2nc3cc(C(F)(F)F)ccc3n3cccc23)CC1,Potency,[1],inactive
same,Potency,[3],inactive
CC(C)(CO)Cc1cc(C(C)(C)C)c(O)c(C(C)(C)C)c1,Potency,[1],inactive
same,Potency,[5],2.51 µM (active)
same,Potency,[3],inactive
same,Potency,[4],inactive
Nc1nc2c(cnn2CCc2ccccc2)c2nc(-c3ccco3)nn12,Potency,[5],31.6 µM (active)
same,Potency,[3],inactive
CN(C)CCCc1cc(C(=O)Nc2ccc(-c3ccncc3)cc2)ccc1O,Potency,[3],inactive
same,Potency,[4],5.01 µM (active)
C=C1C(=O)O[C@@H]2[C@H]3O[C@]3(C)CCC=C(C)CC[C@@H]12,Potency,[2],inactive
same,Potency,[3],inactive
same,Potency,[4],inactive
NC1(C(=O)O)CCCCC1,Potency,[1],inactive
same,Potency,[4],inactive
CCCCCCCCCCC(C)(C)C(=O)Nc1c(OC)cc(OC)cc1OC,Potency,[3],inactive
CCSC(=N)N,Potency,[1],inactive
same,Potency,[3],inactive
same,Potency,[4],3.98 µM (active)
CCCn1c(=O)c2c(ncn2C)n(CCC)c1=O,Potency,[1],inactive
same,Potency,[3],inactive
COc1ccccc1N1CCN(CCCCN2C(=O)c3ccccc3C2=O)CC1,Potency,[1],inactive
same,Potency,[3],inactive
O=c1[nH]c(=S)[nH]c(-c2ccccc2)c1Cc1c(O)ccc2ccccc12,"activity change, positive = activation",[3],-42.7% [at 11.4 µM] (inactive)
Fc1ccc(CN(C2=NCCN2)c2c(Cl)cccc2Cl)cc1,Potency,[1],inactive
same,Potency,[4],1.26 µM (active)
O=C(O)c1ccccc1Nc1ccccc1,Potency,[1],inactive
same,Potency,[3],inactive
O=C(c1ccc2c(c1)OCCO2)N1CCCCC1,Potency,[2],inactive
same,Potency,[4],inactive
COc1ccc2c(c1)c(CC(=O)O)c(C)n2C(=O)c1ccccc1,Potency,[1],inactive
same,Potency,[4],inactive
CSC(=N)N,Potency,[4],0.0501 µM (active)
COc1ccc2c(c1)c(CC(=O)O)c(C)n2Cc1ccc(Cl)cc1,Potency,[3],inactive
C[C@H](O)C(=O)C1=Nc2c(nc(N)[nH]c2=O)NC1,Potency,[3],inactive
c1ccc(C(NCCNC(c2ccccc2)c2ccccc2)c2ccccc2)cc1,Potency,[3],5.01 µM (active)
CC(C)Cn1c(=O)n(C)c(=O)c2[nH]cnc21,Potency,[1],inactive
same,Potency,[3],inactive
Oc1cc(O)c2c(c1)O[C@H](c1ccc(O)c(O)c1)[C@@H](O)C2,Potency,[2],inactive
same,Potency,[4],inactive
c1ccc(CN2CCC3(CCCc4ccccc43)CC2)cc1,Potency,[1],inactive
same,Potency,[3],25.1 µM (active)
same,Potency,[4],0.251 µM (active)
c1ccc2nc(C3=NCCN3)ccc2c1,Potency,[1],inactive
same,Potency,[3],inactive
C[C@](Cc1ccc(O)c(O)c1)(NN)C(=O)O,Potency,[2],inactive
same,Potency,[4],inactive
NC1CONC1=O (stereo unspecified),Potency,[3],inactive
Cc1nc(N=Nc2ccc(C(=O)O)cc2)c(COP(=O)(O)O)c(C=O)c1O,Potency,[2],inactive
same,Potency,[3],inactive
NC(=Nc1ccccc1)NC(=O)c1nc(Cl)c(N)nc1N,Potency,[1],inactive
same,Potency,[3],inactive
Cc1nc2c(OCc3ccccc3)cccn2c1CC#N,Potency,[1],inactive
same,Potency,[3],inactive
N=C(N)SCCc1cnc[nH]1,Potency,[1],inactive
same,Potency,[3],inactive
same,Potency,[4],6.31 µM (active)
NC[C@@H]1O[C@H](c2ccccc2)Cc2c1ccc(O)c2O,Potency,[2],6.31 µM (active)
same,Potency,[3],inactive
Nc1ccc(-c2nc3ccc(-c4nc5ccc(N)cc5[nH]4)cc3[nH]2)cc1,Potency,[1],inactive
same,Potency,[3],inactive
NC(=O)CNCCC(c1ccccc1)c1ccccc1,Potency,[1],inactive
same,Potency,[3],inactive
CN(C)S(=O)(=O)c1ccc2c(c1)/C(=C/c1cc3c([nH]1)CCCC3)C(=O)N2,Potency,[1],inactive
same,Potency,[3],inactive
O=C1Cc2c([nH]c3ccc(Br)cc23)-c2ccccc2N1,Potency,[1],inactive
same,Potency,[3],inactive
same,Potency,[4],inactive and 398 nM (active)
CCc1ccc2c(-c3cccc(Cl)c3)nc(=O)n(CC)c2n1,Potency,[3],inactive
COc1ccccc1N1CCN(CCCCNC(=O)c2ccc3ccccc3c2)CC1,Potency,[1],inactive
same,Potency,[3],inactive
same,Potency,[4],3.16 µM (active) and 3.98 µM (active)

# — PubChem BioAssay (NCATS)
